Screening data from PubChem BioAssay.
Shown are actives, neighbours in structure and some others; about 11% of the full set was active somewhere.
USP30 block: inhibitors of human USP30 deubiquitinase | inhibition, % at 25 µM | purified USP30, Ub-rhodamine cleavage fluorescence | 47,000 compounds, 5.3% hits | Ubiquitin carboxyl-terminal hydrolase 30 (Homo sapiens), Q70CQ3
USP28 block: inhibitors of human USP28 deubiquitinase; 47,000 compounds, 3% hits; Ubiquitin carboxyl-terminal hydrolase 28 (Homo sapiens), Q96RU2; inhibition, % at 25 µM; AID 1645857, 2021; purified USP28, Ub-rhodamine cleavage fluorescence, 30 min
USP17 block: inhibitors of human USP17 deubiquitinase; Ubiquitin carboxyl-terminal hydrolase 17-like protein 5 (Homo sapiens), A8MUK1; purified USP17, Ub-rhodamine cleavage fluorescence, 3 h; inhibition, % at 50 µM; 47,000 compounds, 6.5% hits; AID 1645855, 2021
Target sequence (A8MUK1 whole entry, looked up): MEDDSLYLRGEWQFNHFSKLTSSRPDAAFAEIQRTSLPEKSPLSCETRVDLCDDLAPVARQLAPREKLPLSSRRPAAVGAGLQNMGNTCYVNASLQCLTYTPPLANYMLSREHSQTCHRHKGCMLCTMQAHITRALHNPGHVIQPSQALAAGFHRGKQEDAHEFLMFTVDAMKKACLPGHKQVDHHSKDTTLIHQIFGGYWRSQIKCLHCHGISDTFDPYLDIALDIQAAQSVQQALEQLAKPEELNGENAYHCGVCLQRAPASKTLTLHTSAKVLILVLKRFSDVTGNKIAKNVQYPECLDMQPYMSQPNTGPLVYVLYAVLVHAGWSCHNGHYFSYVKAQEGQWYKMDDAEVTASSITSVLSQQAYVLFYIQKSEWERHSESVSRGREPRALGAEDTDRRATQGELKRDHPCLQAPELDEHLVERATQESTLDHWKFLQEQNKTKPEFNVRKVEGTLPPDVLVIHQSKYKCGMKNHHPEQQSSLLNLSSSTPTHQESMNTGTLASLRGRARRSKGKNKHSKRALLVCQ
OTUD3 block: inhibitors of human OTUD3 deubiquitinase | purified OTUD3, Ub-rhodamine fluorescence, 2 h | inhibition, % at 25 µM | 47,000 compounds, 0.7% hits
The depositor's hits bear a star; x = not tested or not shown. Rule as the data show it: active = inhibition above about 30%; inactive = the rest.

SMILES | USP30 block | USP28 block | USP17 block | OTUD3 block
O=C(COc1cccc(-c2noc(-c3ccco3)n2)c1)Nc1ccccc1Cl | -118.1 | -53.1 | -53.1 | -56.2
Cc1ccc(NC(=O)COC(=O)Cn2cnc3c2c(=O)n(C)c(=O)n3C)cc1F | 0.2 | 6.1 | -1.0 | -1.9
Cc1ccc(-c2nc3ncccc3o2)cc1NC(=O)COc1ccc([N+](=O)[O-])cc1 | -23.2 | -33.0 | 40.5* | -10.6
O=C(c1ccncc1)N1CCC2(CC1)CC1(CO2)Nc2ccccc2-n2cccc21 (centres undefined) | -79.3 | -1.2 | 38.1* | -9.2
Cc1cccnc1-n1c(C)c(C)c2c1ncn1nc(-c3ccco3)nc21 | 0.0 | 2.8 | 39.9* | 10.2
Cc1ccccc1-c1nc(Cn2ccnc2C)no1 | 14.4 | 32.4* | 8.9 | 2.0
O=c1c(-c2nc(C3CC3)no2)cccn1Cc1noc(-c2ccccc2F)n1 | -127.3 | -9.9 | -24.9 | -7.0
CCn1cc2c(n1)c(=O)n(Cc1ccc(C)cc1)c(=O)n2CC(=O)Nc1ccc(F)cc1 | 26.0 | 17.8 | 80.6* | 15.9
CCc1nnc(CN2CCC(C3CCCCCN3C(=O)c3ccccc3)CC2)o1 (centres undefined) | -11.5 | -5.0 | -23.3 | -10.9
Cc1nc(-c2ccc(C(=O)NCc3ccc(F)cc3)cc2)cs1 | 11.2 | 9.7 | 52.1* | 2.3
NC(=O)c1cccc(NC(=O)c2cc(Cl)c3c(c2)OCO3)c1 | -11.3 | 47.7* | -12.1 | -9.2
Cc1ccc(OCCCn2c(CNC(=O)c3ccco3)nc3ccccc32)cc1 | 25.0 | 19.4 | 16.6 | 10.1
COc1ccccc1-c1nnc([C@H]2CCN(Cc3ccc(C)o3)C2)o1 | -482.6 | -107.0 | -102.7 | -114.0
CC1=CCC[C@]2(C)C[C@H]3OC(=O)C(CN4CCCC(C)(C)C4)[C@H]3C=C12 (some centres undefined) | 3.9 | -6.6 | -1.2 | -0.7
C/C=C\C=C\[C@@H]1O[C@](O)(C(CC)C(=O)NC/C=C/C=C(\C)C(OC)C(C)C2CC(O)C(/C=C/C=C/C=C/C(=O)O)O2)C[C@H](O)[C@@]1(C)O (some centres undefined) | -47.8 | -0.1 | -15.2 | 5.3
CN(C)c1ccc(C2CC(c3ccc(Br)cc3)=NN2C(=O)CCC(=O)O)cc1 (centres undefined) | 26.2 | 22.7 | 32.2* | 13.4
Cc1ccc(C(=O)Nc2cc3c4c(c2)CC(=O)N4CCC3)cc1C | -4.8 | 72.1* | 10.1 | 8.3
CC(OC(=O)c1ccc(N(C)C)cc1)C(=O)Nc1ccc2c(c1)OCCO2 (centres undefined) | 17.8 | 26.1 | 39.7* | 5.0
Cc1ccc(C(=O)N2CCC3(CCCN3c3ncccn3)CC2)cc1 | 1.8 | -5.0 | 8.0 | 1.0
COc1cccc(NC(=O)c2ccc(SCCN3CCOCC3)nc2)c1 | -5.5 | 40.3* | -0.3 | -5.7
CCCc1c(C(=O)O)c(O[C@H]2O[C@H](C)[C@@H](OC)[C@H](OC)[C@@H]2OC)cc2cc3c(c(O)c12)C(=O)c1c(O)cc(O[C@@H]2O[C@@H](C)[C@H](O[C@H]4O[C@H](C)[C@@H](OC)[C@H](OC)[C@@H]4O)[C@@H](OC)[C@H]2O)cc1C3=O | -315.5 | -83.8 | 54.8* | -31.2
O=C(OCCOc1ccccc1)c1ccc(-c2ccccc2)cc1 | 20.8 | 4.6 | 10.7 | 16.8
O=C(Cc1cccnc1)N[C@@H]1CC[C@@H](Oc2ccccc2)[C@@H](O)[C@@H]1O | 17.6 | 7.1 | 30.5* | 1.0
O=[N+]([O-])c1ccc2nc3c(c(-c4ccccc4)c2c1)CNCC3 | -13.5 | -5.2 | 48.4* | -11.3
COc1ccc(NCc2nc3ccccc3n2Cc2ccccc2)cc1 | -30.0 | 9.1 | 64.4* | -4.2
SMILES | USP30 block | USP28 block | USP17 block | OTUD3 block
CCOc1ccc(NC(=O)Cn2c(=O)n(CCC(=O)NCc3ccccc3OC)c(=O)c3ccccc32)cc1 | 49.7* | 6.4 | 51.9* | 19.3
CC(=O)c1cc(-c2ccc(F)cc2)n(CC(=O)Nc2cccc(C)c2C)c1C | 73.3* | 22.2 | 52.0* | 34.5*
Cc1cc(NC(=O)c2cc(-c3cccnc3)n[nH]2)ccc1Br | 67.8* | 48.3* | 32.9* | 17.9
Cc1ccc(NC(=O)N2CCC3(CC2)Nc2ccccc2-n2cccc23)cc1 | -5.3 | 6.6 | -8.2 | -2.3
COc1ccc(Cn2ccc(-c3ccccc3)c(C#N)c2=O)cc1 | 21.0 | 20.2 | 15.7 | 13.5
COc1ccc(-n2nnnc2CN2CCN(S(=O)(=O)c3ccc(F)cc3)CC2)cc1 | 1.9 | -6.0 | 33.6* | 0.0
Cc1cccc(C(=O)NCC(=O)Nc2nc3ccccc3[nH]2)c1 | 11.4 | 1.9 | 3.5 | 3.2
O=C(c1cscn1)N1CCC2(CN(CC(c3ccccc3)c3ccccc3)C2)C1 | -15.7 | -19.7 | -22.0 | -3.2
Cc1nc(Nc2ncc(C)s2)cc(C2CN(C(=O)Cc3ccccc3)CCO2)n1 (centres undefined) | 54.6* | 26.2 | 38.4* | 13.0
NS(=O)(=O)c1ccc(NC(=O)Cn2cnc3cc([N+](=O)[O-])ccc3c2=O)cc1 | 19.9 | 41.1* | 59.0* | 17.8
O=C(Nc1ccncc1)c1nn(-c2ccc(F)cc2)c2c1CCCCC2 | 9.0 | 20.4 | -11.3 | -5.3
CCc1noc(C2(NC(=O)c3ccc(C#N)cc3)CCCCC2)n1 | -17.4 | -14.7 | x | -3.5
Cc1ccc(C)c(NC(=O)CSc2nnc(CCC(=O)O)c(=O)[nH]2)c1 | 5.4 | 9.3 | 7.6 | 5.8
CC(=O)c1ccc(S(=O)(=O)N2CCC3(CC2)NC(=O)c2ccccc2N3)cc1 | 12.2 | 2.5 | 16.4 | 2.8
Cc1ccc(C(=O)NC(C)c2ccccc2)cc1NC(=O)c1nsc2ccccc12 (centres undefined) | -46.0 | -9.2 | -9.1 | -9.6
CC(OC(=O)CNS(=O)(=O)c1ccc2ccccc2c1)C(=O)Nc1ccc(Cl)cc1Cl (centres undefined) | 45.9* | 21.2 | x | 15.2
Cc1cnnn1-c1ccc(C(=O)Nc2ccccc2F)cc1 | 34.0* | 12.5 | 15.5 | 10.4
Cc1nc(-c2ccccn2)sc1C(=O)Nc1ccc(C#N)cc1 | 54.3* | 11.7 | 8.3 | 4.3
CC(C)c1ccc(-n2c(=O)c3ccccc3c3ccccc3c2=O)cc1 | 35.0* | 12.4 | 2.7 | 14.1
O=C(CSc1ncnc2c1oc1ccccc12)NC1CCCCC1 | 32.5* | 11.2 | 11.4 | 13.6
C[C@@]12c3ccc4c(c3C(=O)c3occ(c31)C(O)C[C@H]2O)CCC4=O (some centres undefined) | -103.9 | -6.2 | 56.7* | -5.5
CN(C)C(=O)c1sc2ncccc2c1C1CN(Cc2ccn[nH]2)CCO1 (centres undefined) | -1.3 | -3.2 | -0.3 | -0.3
CCCc1nc2c(c(=O)n1CC(=O)NCC1CCCO1)CCN(Cc1ccccc1)C2 (centres undefined) | -10.3 | -0.4 | 0.4 | 10.6
COc1ccccc1C(=O)N1CCN(c2cnn3c(C4CC4)nnc3c2)CC1 | -7.1 | -11.1 | -12.1 | -12.8
COc1cccc(NS(=O)(=O)c2ccc3onc(C(=O)N4CCCCC4)c3c2)c1 | -2.5 | -0.1 | -6.9 | -3.1
Cc1nc(NCCc2ccc(S(N)(=O)=O)cc2)c2oc3ccccc3c2n1 | 36.2* | 20.2 | 29.6 | 2.0
CCCc1cc(C(=O)N2CCC(C3Nc4ccccc4S(=O)(=O)N3)CC2)n[nH]1 (centres undefined) | -41.4 | -3.5 | -15.3 | -0.2
Cn1c(=O)c(C(CO)CCO)nc2c(OCc3ccccc3)nc(N)nc21 (centres undefined) | -6.4 | -5.1 | 6.1 | 3.5
O=S(Cc1cc(Sc2ccccc2)nc(-c2ccccc2)n1)c1ccccc1 (centres undefined) | 34.3* | 12.6 | 2.6 | 5.6
